Test results: the supplement of paper PMC6607015
Where a name gives a salt, the structure may show the parent alone.

Experiments:
Settings in all cases: compound concentration in added solution (µM; 5 µl added to 20 µl cells): 10; 18 h
A431 [1] = assay: LBPA endosome anti-LBPA integrated intensity (sum per cell), Z-score; higher = more LBPA staining
Method in brief: (§1)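 Duplicate 384-well imaging plates were prepared with 5 µl of 10 µM compound solution per well, and 3,500 HeLa MZ or A431 cells in 20 µl were added on top. Following 18 h of incubation and fixation in 4% PFA, cells received 6C4 anti-LBPA antibody, filipin, propidium iodide and CellTracker green. Four images per well at 20× were segmented in MetaXpress to yield per-cell integrated LBPA or filipin intensity, whole-cell or within LBPA endosomes. These intensities are reported as Z-scores normalised in AcuityXpress.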

HeLa MZ [2] = assay: as above
Method in brief: as §1

A431 [3] = assay: whole-cell filipin (free cholesterol) integrated intensity, Z-score; higher = more cholesterol staining
Method in brief: as §1

HeLa MZ [4] = assay: as above
Method in brief: as §1

A431 [5] = assay: filipin (cholesterol) integrated intensity within LBPA endosomes, Z-score; higher = more cholesterol in LBPA endosomes
Method in brief: as §1

HeLa MZ [6] = assay: as above
Method in brief: as §1

Row | Structure (SMILES) | LBPA endosome anti-LBPA integrated intensity (z-score) (A431 [1]) | LBPA endosome anti-LBPA integrated intensity (z-score) (HeLa MZ [2]) | whole-cell filipin (z-score) (A431 [3]) | whole-cell filipin (z-score) (HeLa MZ [4]) | filipin (z-score) (A431 [5]) | filipin (z-score) (HeLa MZ [6])
1 | CC(=O)Nc1nnc(S(N)(=O)=O)s1 [Acetazolamide] | -0.546 | -1.16 | -0.799 | -0.564 | -0.395 | -0.429
2 | CO[C@H]1C[C@H](O[C@H]2[C@H](C)[C@@H](O[C@@H]3O[C@H](C)C[C@H](N(C)C)[C@H]3OC(C)=O)[C@@H](C)C[C@@]3(CO3)C(=O)[C@H](C)[C@@H](OC(C)=O)[C@@H](C)[C@@H](C)OC(=O)[C@@H]2C)O[C@@H](C)[C@@H]1OC(C)=O [Troleandomycin] | -0.105 | 0.938 | -0.701 | -0.492 | -0.249 | -0.17
3 | CN1CCCN=C1/C=C/c1cccs1 [Pyrantel tartrate] | -0.533 | -0.181 | -0.934 | -1.12 | -0.565 | -0.677
4 | CC(C)(S)[C@@H](N)C(=O)O [Penicillamine] | -0.535 | -0.589 | -0.551 | -0.607 | -0.469 | -0.553
5 | CC(CCc1ccc(O)cc1)NCCc1ccc(O)c(O)c1 (stereo not given) [Dobutamine hydrochloride] | -0.212 | 0.142 | -0.349 | -0.893 | -0.473 | -0.28
6 | C[C@]12CC[C@@H]3c4ccc(OS(=O)(=O)O)cc4CC[C@H]3[C@@H]1CCC2=O [Estropipate] | -0.486 | -0.706 | -0.265 | -0.499 | -0.418 | -0.5
7 | CC(C)(Oc1ccc(CCNC(=O)c2ccc(Cl)cc2)cc1)C(=O)O [Bezafibrate] | -0.429 | -0.597 | -0.437 | -0.728 | -0.456 | -0.612
8 | COc1ccc([C@@H]2CC(=O)c3c(O)cc(O[C@@H]4O[C@H](CO[C@@H]5O[C@@H](C)[C@H](O)[C@@H](O)[C@H]5O)[C@@H](O)[C@H](O)[C@H]4O)cc3O2)cc1O [Hesperidin] | -0.494 | -1.29 | -0.6 | -0.779 | -0.447 | -0.68
9 | CC(C)NCC(O)COc1ccc(CCOCC2CC2)cc1 (stereo not given) [Betaxolol hydrochloride] | 2.57 | 2.19 | 0.139 | -0.283 | 0.614 | 0.292
10 | CCOC(=O)c1ccc(N)cc1 [Benzocaine] | -0.607 | -1.32 | -0.4 | -0.36 | -0.613 | -0.643
11 | CC(C)(C)NCC(O)c1cc(O)cc(O)c1 (stereo not given) [Terbutaline hemisulfate] | -0.651 | -1.35 | -0.395 | -0.481 | -0.593 | -0.644
12 | Cc1cccc(Nc2ccncc2S(=O)(=O)NC(=O)NC(C)C)c1 [Torsemide] | -0.347 | -0.115 | 0.00281 | 0.228 | -0.452 | -0.394
13 | COc1ccccc1N1CCN(CC(O)COc2cccc3ccccc23)CC1 (stereo not given) [Naftopidil dihydrochloride] | 0.776 | 1.7 | 0.857 | 0.537 | 0.575 | 0.742
14 | Cc1cn([C@H]2C[C@H](N=[N+]=[N-])[C@@H](CO)O2)c(=O)[nH]c1=O [Zidovudine, AZT] | -0.815 | -0.853 | -0.904 | 0.114 | -0.643 | -0.555
15 | CC1(C)NC(=O)N(c2ccc([N+](=O)[O-])c(C(F)(F)F)c2)C1=O [Nilutamide] | -0.466 | -0.349 | -0.373 | -0.711 | -0.474 | -0.472
16 | CC(C)NCC(O)c1ccc(O)c(O)c1 (single isomer, unassigned; (-)) [(-)-Isoproterenol hydrochloride] | -0.173 | -0.052 | 0.672 | -0.415 | -0.458 | -0.467
17 | CC(=O)OCC(=O)[C@@]12OC(C)(C)O[C@@H]1C[C@H]1[C@@H]3C[C@H](F)C4=CC(=O)C=C[C@]4(C)[C@@]3(F)[C@@H](O)C[C@@]12C [Fluocinonide] | -0.115 | -0.842 | -0.144 | -0.284 | -0.311 | -0.49
18 | NS(=O)(=O)c1cc2c(cc1C(F)(F)F)NC(Cc1ccccc1)NS2(=O)=O (stereo not given) [Bendroflumethiazide] | -0.595 | -0.755 | -0.332 | -0.0234 | -0.529 | -0.486
19 | CCc1nc(N)nc(N)c1-c1ccc(Cl)cc1 [Pyrimethamine] | 0.585 | 0.917 | 0.585 | -0.093 | -0.133 | -0.422
20 | Clc1cc(Cl)c(OCC#CI)cc1Cl [Haloprogin] | -0.472 | -1.16 | -0.945 | -0.949 | -0.529 | -0.714
